Bioassay records from PubChem BioAssay.
AmpC no deterg = blocks E. coli AmpC beta-lactamase in detergent-free assay. AmpC nitrocefin hydrolysis, absorbance 480 nm, 0.0001% Triton. Potency, µM (doses to about 57.1 µM), actives largely listed as inhibitors. hit rate 0.52% among 330,000; also: nearly all actives have a fitted effect of over 20% in size
Target sequence (P00811 whole entry, looked up): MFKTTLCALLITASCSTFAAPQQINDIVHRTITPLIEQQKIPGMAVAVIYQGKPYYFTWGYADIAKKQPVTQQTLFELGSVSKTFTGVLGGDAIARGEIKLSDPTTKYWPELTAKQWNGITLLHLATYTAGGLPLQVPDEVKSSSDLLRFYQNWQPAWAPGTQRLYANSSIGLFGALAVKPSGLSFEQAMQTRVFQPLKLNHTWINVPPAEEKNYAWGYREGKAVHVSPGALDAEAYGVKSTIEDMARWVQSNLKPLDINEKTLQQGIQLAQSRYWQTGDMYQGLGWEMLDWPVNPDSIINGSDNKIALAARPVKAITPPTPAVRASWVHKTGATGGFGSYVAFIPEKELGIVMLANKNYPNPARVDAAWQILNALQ
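20 mM phosphate pH 7.0 + 0.01% (detergent screen) or 0.0001% Triton X-100; 5.3 nM AmpC reagent; cpd preinc 15 min RT; nitrocefin (800 uM stock) to start; A480 q20 s × 4 min; Activity was normalised to no-enzyme and no-compound control wells.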
AmpC detergent = AmpC beta-lactamase inhibition with detergent present; P00811; AmpC hydrolysis of nitrocefin, absorbance 480 nm, 0.01% Triton; Potency, µM (series often up to 114 µM), most hits filed as inhibitors; hit rate 0.041% among 370,000; also: nearly all actives have a fitted effect of over 25% in size
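20 mM phosphate pH 7.0 + 0.01% (detergent screen) or 0.0001% Triton X-100; 5.3 nM AmpC reagent; cpd preinc 15 min RT; nitrocefin (800 uM stock) to start; A480 q20 s × 4 min; Activity was normalised to no-enzyme and no-compound control wells.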
AMA1-RON2 inh = disrupts binding of P. falciparum AMA1 to RON2; AlphaScreen AMA1-biotinylated RON2 peptide binding; Potency, µM (series often up to 58.2 µM), most hits filed as inhibitors; hit rate 0.2% among 360,000; also: nearly all actives have a fitted effect of over 45% in size
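AMA1 (3D7) with his tag at 25 nM final met compounds first, then biotinylated RON2 peptide at 25 nM; detection used donor plus acceptor beads, 10 µg/mL apiece, read by AlphaScreen after 30 min at room temperature.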
RE007 growth inh = less growth of the S. pombe RE007 Vpr strain; Potency, µM (doses to about 92.2 µM), usual class: inhibitors; S. pombe RE007 Vpr strain, BacTiter-Glo ATP luminescence, 24 h; AID 651644; hit rate 0.21% among 360,000; active = well fitted falling curve with a large enough effect; inconclusive = small, poorly fitted or top-dose-only effect; inactive = no such curve, though single readings can be large or run the other way; also: nearly all actives have a fitted effect of over 50% in size
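Fission yeast RE007 carrying one integrated HIV-1 vpr copy, seeded at OD 0.01 in PMG+AL medium with 23 nL pinned compound. Grown 24 h at 30 degrees; viability read by BacTiter-Glo luminescence after 5 min.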
Numbers stand for hits; [ ] = remark or other dose. In the library only some 0.79% were active in any assay of this set; here they are far more common. Unless noted, calls follow the shape of the dose curve; as a rule, active = well fitted curve in the direction sought with a large enough effect; inconclusive = small, poorly fitted or top-dose-only effect, or another doubt; inactive = no such curve, though single readings can be large; an effect the other way counts as inactive or inconclusive.

What do the screens show for `Cc1cc(Nc2nc3ccccc3c3nnc(C)n23)ccc1Br`?
AmpC detergent: inactive

What do the screens show for `CC(C)C(=O)Nc1ccccc1N1CCN(S(C)(=O)=O)CC1`?
AmpC no deterg: 0.282µM; AmpC detergent: inactive; AMA1-RON2 inh: inconclusive; RE007 growth inh: inactive

How did COc1ccc(C(=O)O/N=C(/C)c2cccs2)cc1 do in these assays?
AmpC no deterg: inactive; AmpC detergent: inactive; AMA1-RON2 inh: inactive; RE007 growth inh: 40µM

How did CCC(C)Sc1nc2c(cnn2-c2ccc(C)c(C)c2)c(=O)[nH]1 (configuration not stated) do in these assays?
AmpC no deterg: 39.8µM; AmpC detergent: inactive; AMA1-RON2 inh: inactive; RE007 growth inh: inactive

Results for Cc1nc2ccc(Cl)cc2[nH]1 ?
AMA1-RON2 inh: inactive; RE007 growth inh: inactive

What do the screens show for `Cc1cccc(Nc2nnc(SCC(=O)c3ccc(O)cc3O)s2)c1`?
AmpC no deterg: inactive; AmpC detergent: inactive; AMA1-RON2 inh: inactive; RE007 growth inh: inactive

What do the screens show for `Cc1nc(Nc2ccccc2)sc1-c1ccccc1`?
AmpC no deterg: inactive; AmpC detergent: inactive; AMA1-RON2 inh: inactive; RE007 growth inh: 35µM

How did CC(C)(C)C1CCC2(CC1)Nc1cccc3cccc(c13)N2 do in these assays?
AmpC no deterg: 13µM; AmpC detergent: inconclusive; AMA1-RON2 inh: inactive; RE007 growth inh: inactive

What do the screens show for `O=C1c2ccccc2C(=O)c2cc(S(=O)(=O)Nc3ccccc3)ccc21`?
AmpC no deterg: 28µM; AmpC detergent: inactive; AMA1-RON2 inh: inactive; RE007 growth inh: inactive

Results for COc1ccc(N2CCC(CNC(=O)Nc3cccc(OC)c3)C2)cc1 (configuration not stated) ?
AmpC no deterg: 12.6µM; AmpC detergent: inactive; AMA1-RON2 inh: inconclusive; RE007 growth inh: inactive

Results for O=C(CN1C(=O)C2(SCC(=O)N2c2ccc(Cl)cc2)c2ccccc21)NCCc1ccccc1 (configuration not stated) ?
AmpC detergent: inactive

What do the screens show for `O=C(Nc1ccc(F)cc1)c1nc[nH]c1C(=O)O`?
AmpC no deterg: inactive; AmpC detergent: inactive; AMA1-RON2 inh: 14µM; RE007 growth inh: inactive

Results for Cn1c(=O)c(C(=O)NNC(=O)c2ccc(Br)cc2)c(O)c2ccccc21 ?
AmpC no deterg: inactive; AmpC detergent: inactive; AMA1-RON2 inh: inactive; RE007 growth inh: 28µM

What do the screens show for `O=C(CCN1C(=O)C2C3C=CC(C4CC34)C2C1=O)Oc1cccc2cccnc12` (configuration not stated)?
AmpC no deterg: inactive; AmpC detergent: inconclusive; AMA1-RON2 inh: inactive; RE007 growth inh: 14µM

Results for O=C(O)c1cccc(NS(=O)(=O)c2ccc3c(c2)C(=O)c2ccccc2C3=O)c1 ?
AmpC no deterg: inactive; AmpC detergent: inactive; AMA1-RON2 inh: inactive; RE007 growth inh: inactive

What do the screens show for `COc1cccc(CNC(=O)Cn2c(=O)cc(C)c3c(C)nn(C)c32)c1OC`?
AmpC detergent: inactive

Results for COc1ccc(NC(=O)CN2CCN(Cc3ccc(F)cc3)S2(=O)=O)cc1Cl ?
AmpC detergent: inactive

What do the screens show for `O=C(Nc1ccccc1)NC1(C(=O)NCc2cccs2)CCCCC1`?
AmpC no deterg: 0.14µM; AmpC detergent: inactive; AMA1-RON2 inh: inactive; RE007 growth inh: inactive

Results for COc1ccc2oc(C(=O)N(Cc3ccco3)Cc3cccs3)c(C)c2c1 ?
AmpC no deterg: 32µM; AmpC detergent: inactive; AMA1-RON2 inh: inactive; RE007 growth inh: inactive

Results for O=c1c2cn[nH]c2nc(SCc2ccccc2F)n1-c1ccc(Br)cc1 ?
AmpC no deterg: 11µM; AmpC detergent: inconclusive; AMA1-RON2 inh: inactive; RE007 growth inh: inactive

Results for CCc1cc2ccccc2nc1SCC(=O)Nc1cc(OC)c(OC)cc1C(=O)O ?
AmpC no deterg: 8.91µM; AmpC detergent: inactive; AMA1-RON2 inh: inactive; RE007 growth inh: inactive

What do the screens show for `CC1Cc2cc(S(=O)(=O)NCCc3ccc(Cl)cc3)ccc2N1C(=O)C1CCC1` (configuration not stated)?
AmpC detergent: inactive

How did CC(C)N(C(=O)COC(=O)c1ccc(O)cc1)C(C)C do in these assays?
AmpC no deterg: 4µM; AmpC detergent: inactive; AMA1-RON2 inh: inactive; RE007 growth inh: inactive

What do the screens show for `C[C@]1(O)CCC2C3CC[C@@H]4CC(=O)CC[C@]4(C)C3CC[C@@]21C` (some centres not stated)?
AmpC no deterg: inactive; AMA1-RON2 inh: inactive; RE007 growth inh: inactive

Results for CC(NC(=O)NC1CCCCC1)C(c1cccs1)N1CCN(C)CC1 (configuration not stated) ?
AmpC no deterg: inactive; AmpC detergent: inconclusive; AMA1-RON2 inh: inactive; RE007 growth inh: inactive

Results for O=c1oc2ccccc2c2c1C1O[C@](c3ccsc3)(Cc3ccccc31)O2 ?
AmpC no deterg: 4.5µM; AmpC detergent: inactive[22.9 µM]

Results for CN(c1ccccc1)c1ccc(/C=N/N2CCOCC2)cc1 ?
AmpC no deterg: inactive; AmpC detergent: inactive; AMA1-RON2 inh: 11µM; RE007 growth inh: inactive

Results for CNC(=O)c1c(NC(=O)c2ccc(S(=O)(=O)N3CCCC(C)C3)cc2)sc2c1CCC2 (configuration not stated) ?
AmpC detergent: inactive

How did CCc1nc2ccc(C(=O)Nc3ccc(OC)c(OC)c3)cn2c1N(C)Cc1ccc(N(C)C)cc1 do in these assays?
AMA1-RON2 inh: 32µM; RE007 growth inh: inactive

What do the screens show for `Cc1cc(C)n(-c2nc3ccccc3nc2Nc2ccc(Cl)c(C(=O)OC(C)C)c2)n1`?
AmpC detergent: inactive

What do the screens show for `CCc1ccc(C(=O)Cn2ncc(Cl)c(Cl)c2=O)cc1`?
AmpC no deterg: inactive; AmpC detergent: inconclusive; AMA1-RON2 inh: inactive; RE007 growth inh: inactive

What do the screens show for `Cn1cccc1Cc1nnc(SCC(=O)N2CCOCC2)n1-c1ccc(F)cc1`?
AmpC no deterg: 2.5µM; AmpC detergent: inactive; AMA1-RON2 inh: inactive; RE007 growth inh: inactive

Results for O=c1c2ccccc2c(-c2cccc(C(F)(F)F)c2)nn1-c1ccccc1 ?
AmpC no deterg: inactive; AmpC detergent: inactive; AMA1-RON2 inh: inactive; RE007 growth inh: inactive

How did CC(NC(=O)Nc1ccc(Cl)cc1)C(c1cccs1)N1CCOCC1 (configuration not stated) do in these assays?
AmpC no deterg: 2.5µM; AmpC detergent: inconclusive; AMA1-RON2 inh: inactive; RE007 growth inh: inactive

How did Cc1nc(N/N=C/c2ccc(O)cc2)c2cnn(-c3ccccc3)c2n1 do in these assays?
AmpC no deterg: 16µM; AmpC detergent: inactive; AMA1-RON2 inh: inactive; RE007 growth inh: inactive
